Screens deposited in PubChem BioAssay by The Scripps Research Institute Molecular Screening Center.
A selection: hits, their analogues and other compounds. The true share with any hit is near 4.5%.
DAX1 inh-1: inhibitors of human orphan nuclear receptor DAX1 (NR0B1) | HEK293 Gal4-DAX1 luciferase reporter, luminescence | P51843 | inhibition, % at 6.75 µM | 340,000 compounds, 0.99% hits;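 active = inhibition above the mean over all tested compounds plus 3 SD, cut at about 4.2% in these data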;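 note: 0% = DAX1-transfected cells with DMSO and 100% = empty-vector control cells with DMSO; inhibition shows as a rise in luminescence from relieved DAX1 repression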
Target sequence (P51843 207-470 limits assumed): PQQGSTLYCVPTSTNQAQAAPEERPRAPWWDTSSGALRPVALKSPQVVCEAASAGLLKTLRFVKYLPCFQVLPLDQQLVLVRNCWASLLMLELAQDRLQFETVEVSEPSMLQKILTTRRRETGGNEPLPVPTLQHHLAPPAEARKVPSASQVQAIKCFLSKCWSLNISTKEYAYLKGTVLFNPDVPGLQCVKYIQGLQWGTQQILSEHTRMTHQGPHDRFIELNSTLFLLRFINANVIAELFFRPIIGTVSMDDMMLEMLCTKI
ssDAF-12 act: activators of S. stercoralis DAF-12 nuclear receptor | 370,000 compounds, 1% hits | activation, % at 6.8 µM | HEK293 ssDAF-12/GRIP1 lit1-tk-luc reporter, luminescence; % of 3 µM dafachronic acid response | AID 652126;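 active = activation above the mean over all tested compounds plus 3 SD, cut at about 0.9% in these data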;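 note: 0% = DMSO-only wells and 100% = 3 µM delta7-dafachronic acid wells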
hcDAF-12 act: activates DAF-12 receptor from parasite H. contortus. 370,000 compounds, 1.4% hits. HEK293 hcDAF-12 lit1-tk-luc reporter, luminescence; 0% DMSO, 100% Δ7-dafachronic acid. activation, % at 6.8 µM;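 active = activation above the mean of all tested compounds plus 3 SD, cut at about 5.5% in these data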;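 note: 100% = response to 3 µM Δ7-dafachronic acid high control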
DAX1 inh-2: inhibitors of DAX1 repression of SF-1 activated StAR promoter; HEK293T StAR-luciferase reporter, SF-1/DAX-1 repression relief; inhibition, % at 6.8 µM; 370,000 compounds, 1.1% hits;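 active = inhibition above the mean over all tested compounds plus 3 SD, cut at about 3.6% in these data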;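 note: 0% = DAX-1 cells with DMSO and 100% = cells lacking DAX-1 with DMSO; higher inhibition means more luminescence from relief of DAX-1 repression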
hgDAF12 agonist: hgDAF-12 agonism, primary luciferase screen | HEK293 GAL4-hgDAF12 UAS-luciferase reporter, agonist luminescence; normalized to butyrate control | activation, % at 6.8 µM | 370,000 compounds, 1.8% hits | AID 687014;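 active = activation above a cutoff set at the mean of all screened compounds plus 3 SD, cut at about 10% in these data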;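 note: 0% = DMSO wells and 100% = sodium butyrate wells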
GAA850 FXN act: increases GAA850 frataxin promoter reporter activity | 360,000 compounds, 0.56% hits | activation, % at 6 µM | HEK293 lucGAA850 FXN promoter luciferase reporter, 24 h; percent of 10 µM SAHA response;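 active = activation above the average of all compounds screened plus 3 SD, cutoff fixed separately per campaign, cut at about 7.5% in these data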;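 note: 0% = DMSO wells and 100% = 10 µM SAHA wells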
DAX1 conf: confirmation of human DAX1 (NR0B1) inhibitors | shares compounds with DAX1 inh-2 | 2,400 compounds, 87% hits | inhibition, % at 6.8 µM | HEK293T StAR-promoter luciferase reporter, SF-1/DAX-1 repression;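 active = inhibition above the average of every tested compound plus 3 SD, cut at about 3.8% in these data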;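 note: 0% = DAX-1 cells with DMSO and 100% = no DAX-1 control cells with DMSO; active compounds raise luminescence by relieving repression of the StAR reporter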
SF1 mutant ctr: nonselective inhibitor or artifact in SF-1 mutant DAX1 counter-screen; shares compounds with DAX1 inh-2; HEK293 StAR-luciferase, SF-1 AF2 mutant, luminescence; inhibition, % at 6.8 µM; 2,400 compounds, 78% hits;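 active = inhibition above the mean of all tested compounds plus 3 SD, cut at about 3% in these data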;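 note: 0% = DAX-1 transfected cells with DMSO and 100% = cells without DAX-1 with DMSO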
* marks the source's active call; other numbers are inactive results; . = no result given.

SMILES	DAX1 inh-1	ssDAF-12 act	hcDAF-12 act	DAX1 inh-2	hgDAF12 agonist	GAA850 FXN act	DAX1 conf	SF1 mutant ctr
Cc1ccc(S(=O)(=O)N2CCN(C(=O)Cn3cnc4c3c(=O)n(C)c(=O)n4C)CC2)cc1C	-1	-1	-1	5.0*	2	0	4	1
COc1cccc(-c2cnc(C(O)c3ccc(Cl)c(F)c3)[nH]2)c1 (stereo unspecified)	.	-2	0	0	2	0	.	.
O=c1c(Br)c(N2CCCCC2)cnn1-c1ccccc1	4.5*	-1	3	4.6*	13*	4	10*	8.3*
Cc1ccc(-n2c(SCC(=O)c3ccc(F)cc3)nnc2-c2cccnc2)cc1	.	-2	-1	-1	-4	.	.	.
c1ccc(N/N=C(\Cc2nc3ccccc3[nH]2)c2ccccc2)cc1	1	-1	4	1	8	1	.	.
O=C(N/N=C/c1ccccn1)c1ccc(NC(=O)c2cccc([N+](=O)[O-])c2)cc1	.	-2	-2	-1	2	-2	.	.
CCOc1ccc(NS(=O)(=O)c2ccc(C(=O)NCC3(N4CCCCC4)CCCCC3)cc2)cc1	1	0	-1	4.5*	2	-1	11*	3.5*
O=C(Nc1ncccc1O)c1ccc(NS(=O)(=O)c2ccc3[nH]c(=O)[nH]c3c2)cc1	2	0	-1	15*	5	1	19*	15*
Cc1ccc2nc(NC(=O)COC(=O)c3cccnc3)sc2c1	1	-1	4	5.6*	12*	1	4.0*	3
CC(=O)Nc1cccc(-c2csc(Nc3ccccn3)n2)c1	2	0	5	4.5*	7	3	12*	6.0*
Cc1sc(=NC(=O)c2ccco2)n(C)c1-c1ccccc1	-1	0	3	5.5*	10	5	14*	6.3*
O=C(c1cc(-c2ccc(Cl)cc2Cl)on1)N1CCOCC1	-3	0	4	6.1*	6	-1	7.9*	2
Cc1ccc(C2C(=O)N(C3CCCC3)CC(=O)N2C2CCCCC2)cc1 (stereo unspecified)	0	-1	-1	-1	-2	-2	.	.
O=C1CCC[C@@H]2Cc3nc4ccc(O)cc4cc3[C@@H]3CCN1[C@H]23	1	0	1	1	-2	1	.	.
CC(=O)Nc1ccc(C(=O)NCC2(N3CCCCC3)CCCCC2)cc1	1	-1	0	4.6*	1	1	5.3*	3.0*
CC(C)OC(=O)c1ccc2ccc(-c3ccccc3)nc2c1	.	1	2	8.4*	9	.	15*	7.3*
CNc1nc(-c2c[nH]c3ccccc23)cs1	0	0	3	-1	0	-1	.	.
Cc1ccc2nc(NCCc3ccc(Cl)cc3)c3nncn3c2c1	1	-1	0	0	0	1	.	.
CC1CCC(NC(=O)c2cc3ccccc3cc2O)CC1 (stereo unspecified)	2	0	2	8.0*	10	4	10*	6.7*
CC1(C)CC(=O)C=C(c2ccc(-c3ccc4[nH]ccc4c3)cc2)C1=O	-1	0	4	5.3*	7	-3	12*	0
O=C(Nc1ccc(F)cc1F)c1ccc2ncsc2c1	2	-1	2	4.9*	7	2	3	2
Cc1ccc2oc(C(=O)N3CCCCCC3)c(C)c2c1	2	0	4	5.3*	10	7	5.2*	3.5*
O=C(/C(=C(\[O-])c1ccccc1)[n+]1ccc2ccccc2c1)c1ccc([N+](=O)[O-])cc1	0	0	5	0	1	-2	.	.
CC(C)(C)c1csc(NC(=O)C2COc3ccccc3O2)n1 (stereo unspecified)	1	-1	1	5.0*	10	5	2	3
COc1cc(NC(=O)CCCN2C(=O)NC(C)(C)C2=O)cc(OC)c1	1	-1	0	4.8*	-3	1	2	0
SMILES	DAX1 inh-1	ssDAF-12 act	hcDAF-12 act	DAX1 inh-2	hgDAF12 agonist	GAA850 FXN act	DAX1 conf	SF1 mutant ctr
CC(=O)Nc1ccc(C(=O)COC(=O)c2c(C)noc2C)c(F)c1	-1	-2	-1	1	1	0	.	.
CCN1c2ccccc2-c2nc3ccccc3n2C1c1ccco1 (stereo unspecified)	-1	-2	-1	-1	-1	2	.	.
Cc1nc2cc(NC(=O)c3ccco3)ccc2n1C	0	0	2	7.7*	12*	0	11*	7.4*
Cc1ccc(-c2nnc(-c3cccc(Br)c3)o2)cc1	1	-1	2	2	7	4	.	.
Cc1ccc(-c2nc3cc(C)c(Br)c(C)n3c2Cc2cccc(F)c2)cc1	.	1.9*	6.2*	5.7*	13*	.	6.2*	5.3*
Cn1c(=O)oc2cc(S(=O)(=O)NCCC(=O)N3CCN(c4ccccc4F)CC3)ccc21	0	-1	-2	0	1	1	.	.
COc1ccc(NC(=O)CN(C)C(=O)CSc2nc3ccccc3s2)cc1	2	1	4	5.0*	8	0	2	2
O=C(O)c1cccc(N/N=C/c2ccc(F)c(F)c2)c1	-2	0	3	5.0*	9	4	11*	7.2*
O=C(Nc1cccc(F)c1)Nc1ccc2c(c1)OCO2	3	0	5	7.0*	10	3	9.2*	5.3*
CCN(CC)C(=O)CC[C@H]1CC[C@]2(CCCN(C(=O)c3cccnc3)C2)O1	.	-2	0	0	0	.	.	.
CC(C)C[C@H]1COc2cccc(N3CCSCC3)c2S(=O)(=O)N1C	.	-1	-2	0	0	.	.	.
C=CCn1c(C)cc(C(=O)COc2ncnc3sccc23)c1C	1	0	6.3*	5.2*	11*	5	14*	6.5*
CCn1c(C(=O)NC2CCC(C)CC2)cc2sccc21 (stereo unspecified)	1	-1	-1	1	7	2	.	.
O=C(Nc1nnc(C2CC2)s1)c1cc2ccccc2o1	2	0	3	6.1*	13*	2	7.3*	4.8*
